# PMC8384837, “Expanding the binding specificity for RNA recognition by a PUF domain”
# Biological target: PUM1 PUF domain R5-LYR (Homo sapiens, UniProt Q14671 828-1176, C1007L;R1008Y;Q1011R)
# Assay: yeast three-hybrid, YBZ-1, SC-Leu-His + 0.5 mM 3-AT, 4 days
# Details: tags: N-Gal4 AD-HA kept; label: inside an RPR1-promoter hybrid RNA with tandem MS2 sites; ssRNA
# Outline: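 A centromeric plasmid in strain YBZ-1 co-expressed Pumilio-1 PUF domain libraries, randomized at the three base-contacting residues of each repeat, with matching RNA elements; the strain carries a LexA–MS2 coat fusion and a HIS3 reporter. After four days on SC-Leu (input) or SC-Leu-His + 0.5 mM 3-AT (selection), the repeat regions were PCR-amplified and Illumina-sequenced. The interaction score is the log change in variant frequency from input to selection, using log2 and a pseudocount of 1 where absent.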
row,Sequence,binding signal
1,GGCUAGAACUAGUGGAUCCCCCGGCGCCCGGCGGCUCGAGCCCGGGUAAGUGUGAAUAGUCUGCAUGCCGCCGGGCGCCAUGCCUGCAGGUCGACUCUAGAAAACAUG,0.51 log2 enrichment (interaction score)
2,GGCUAGAACUAGUGGAUCCCCCGGCGCCCGGCGGCUCGAGCCCGGGUAAGUGUCAAUAGUCUGCAUGCCGCCGGGCGCCAUGCCUGCAGGUCGACUCUAGAAAACAUG,3.17 log2 enrichment (interaction score)
3,GGCUAGAACUAGUGGAUCCCCCGGCGCCCGGCGGCUCGAGCCCGGGUAAGUGUAAAUAGUCUGCAUGCCGCCGGGCGCCAUGCCUGCAGGUCGACUCUAGAAAACAUG,4.43 log2 enrichment (interaction score)
4,GGCUAGAACUAGUGGAUCCCCCGGCGCCCGGCGGCUCGAGCCCGGGUAAGUGUUAAUAGUCUGCAUGCCGCCGGGCGCCAUGCCUGCAGGUCGACUCUAGAAAACAUG,3.43 log2 enrichment (interaction score)
